In all, about 360,000 compounds went through this assay and about 1,300 (0.36%) were called active. No stated cut-off is given here; in the data, active means inhibition above about 35% (passing the limit was not always enough); inactive means the rest. Many of the other results were omitted from the sample, so actives are more common in it than they were.
Biological target: Polyadenylate-binding protein 1 (Homo sapiens) (UniProt P11940)
Assay: inhibitors of PABP1 MLLE–PAM2 peptide binding, primary screen, biochemical, fluorescence polarization, FITC-PAM2, GST-MLLE (AID 588489);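 further: plate controls were DMSO wells with GST-MLLE for no effect and wells lacking GST-MLLE protein for full effect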
Settings: at 20 µM, stronger effect = higher value

Chain of Polyadenylate-binding protein 1 (Homo sapiens) (P11940 whole entry, looked up): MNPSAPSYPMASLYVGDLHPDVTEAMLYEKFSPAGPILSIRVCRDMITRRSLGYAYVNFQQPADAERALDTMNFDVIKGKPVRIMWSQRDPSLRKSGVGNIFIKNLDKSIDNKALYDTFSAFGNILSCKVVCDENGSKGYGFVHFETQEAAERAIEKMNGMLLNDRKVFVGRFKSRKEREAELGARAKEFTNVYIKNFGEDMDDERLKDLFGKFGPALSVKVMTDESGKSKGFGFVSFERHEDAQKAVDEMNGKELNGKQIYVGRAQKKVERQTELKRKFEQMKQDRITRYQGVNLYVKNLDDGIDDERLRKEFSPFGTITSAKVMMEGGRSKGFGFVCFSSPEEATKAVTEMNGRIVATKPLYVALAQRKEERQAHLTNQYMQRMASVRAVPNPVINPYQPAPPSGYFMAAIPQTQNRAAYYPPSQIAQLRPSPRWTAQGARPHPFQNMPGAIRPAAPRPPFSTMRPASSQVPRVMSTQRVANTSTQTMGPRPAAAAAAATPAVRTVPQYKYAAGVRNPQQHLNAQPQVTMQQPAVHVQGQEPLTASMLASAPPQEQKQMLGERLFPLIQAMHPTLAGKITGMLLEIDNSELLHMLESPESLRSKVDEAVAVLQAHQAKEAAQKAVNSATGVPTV

Row | SMILES | inhibition
1 | COc1cccc(NC(=O)CN(C)C(=O)Cc2ccc(Cl)cc2Cl)c1 | -1.03% (inactive)
2 | O=C(Cc1ccc(Cl)cc1)NC(=S)Nc1ccccc1O | 37.5% (active)
3 | O=C(Nc1cc(S(=O)(=O)Nc2ccc(Cl)cc2)ccc1O)c1ccc(F)cc1F | -7.73% (inactive)
4 | CCOc1ccccc1NC(=S)NC(=O)CCc1ccccc1 | 17.8% (inactive)
5 | CCOc1ccc(Cn2c(SCCCCC#N)nc3c2c(=O)n(C)c(=O)n3C)cc1OCC | 44% (active)
6 | CC(C)N(c1ccccc1)c1ncnc(NCCC(=O)O)c1[N+](=O)[O-] | -7.92% (inactive)
7 | CC(=O)c1cnc(SCCN2C(=O)c3ccccc3C2=O)nc1C | 4.46% (inactive)
8 | O=S(=O)(c1ccc(F)cc1)N1CC=C(c2ccccc2)CC1 | -8.32% (inactive)
9 | CC(C)N(Cc1nnc(-c2ccccc2Br)o1)C(=O)c1cc(Cl)nc2ccccc12 | -1.33% (inactive)
10 | O=C(CSC(=S)N1CCCCC1)c1c(F)cccc1F | -3.59% (inactive)
11 | O=C(Cc1ccc(F)cc1)N1CCN=C1SCc1cccc([N+](=O)[O-])c1 | -6.14% (inactive)
12 | Cc1ccc(C)c(NC(=S)NNC(=S)Nc2ccc(C(C)C)cc2)c1 | 30.8% (inactive)
13 | COCCN(C(=O)c1ccccc1F)c1c(N)n(Cc2ccccc2)c(=O)[nH]c1=O | -9.82% (inactive)
14 | Cc1cccc(N(C(=O)Cc2cccs2)C(C(=O)NC2CCCC2)c2ccsc2)c1 (stereo not given) | -14.8% (inactive)
15 | FC(F)(F)C1CCCN(c2nsc3ccccc23)C1 (stereo not given) | 33.5% (inactive)
16 | O=S(=O)(NC(=S)Nc1ccccc1)c1ccc(F)cc1 | 33.4% (inactive)
17 | COc1ccc(C(=O)N2CCN(c3ccc(C(C)=O)cc3F)CC2)cc1S(=O)(=O)NC1CC1 | 0.55% (inactive)
18 | CC1COc2ccccc2N1C(=O)c1ccc(F)cc1 (stereo not given) | -13.6% (inactive)
19 | N#Cc1ccc(C2=CC(=O)C[C@H](c3ccc(Cl)cc3)C2)cc1 | 6.39% (inactive)
20 | COc1ccc(-c2cc(C3CCN(c4ncccc4[N+](=O)[O-])CC3)[nH]n2)cc1 | 6.76% (inactive)

Row | SMILES | inhibition
21 | CC(C)=CCN1CCN(Cc2cc3ccccc3[nH]2)CC1CCO (stereo not given) | -5.44% (inactive)
22 | CC(C)CCn1cnc2c1c(=O)n(CC(=O)NC(N)=O)c(=O)n2Cc1ccccc1 | -0.54% (inactive)
23 | O=C1[C@@H](c2ccccc2)[C@@H](c2ccccc2)N1c1cccnc1 | -0.26% (inactive)
24 | CC1CCCC(C)N1C(=O)CN1CCN(c2nc(-c3ccc(F)cc3)cs2)CC1 (stereo not given) | -7.72% (inactive)
25 | O=C(CSc1ccccc1)Nc1cc(Cl)ccc1Oc1ccccc1 | 6.51% (inactive)
26 | NS(=O)(=O)c1ccc(NC(=S)Nc2ccc(Br)c(Cl)c2)cc1 | 33.2% (inactive)
27 | COc1cccc(C2SCC(=O)N2c2cccc(C)c2)c1OC (stereo not given) | 20.4% (inactive)
28 | O=C(CSc1ccsc1[N+](=O)[O-])N1CCCCC1 | -4.37% (inactive)
29 | O=C(CC1CCCCC1)NCc1ccco1 | 2.87% (inactive)
30 | CC(=O)Nc1ccc(SCC(=O)NC(=O)c2ccc(Cl)cc2)cc1 | 15.4% (inactive)
31 | Cc1sc2ncn(CC(=O)NCCCC(=O)NCc3ccc(F)cc3)c(=O)c2c1C | -10.9% (inactive)
32 | O=C(NC(=S)Nc1ncccn1)c1ccccc1Br | 42.1% (active)
33 | COc1cc(/C=C/C(=O)OCC(=O)NCCCc2ccccc2)ccc1O | 7.53% (inactive)
34 | CC(=O)NC(CC(=O)Nc1cccc(S(=O)(=O)N2CCCC2)c1)c1ccccc1 (stereo not given) | -16.4% (inactive)
35 | Nc1cccc2c1C(=O)N(Cc1nnc(-c3ccccc3Br)o1)C2=O | 41.2% (active)
36 | CC(=O)Nc1cc(-c2ccc(N3CCN(C)CC3)cc2)cn2c(-c3ccc(F)cc3)cnc12 | -30.8% (inactive)
37 | COC(=O)C1=C(C(=O)OC)C(c2cc([N+](=O)[O-])ccc2O)c2sc(=O)[nH]c2S1 (stereo not given) | 40.3% (active)
38 | CC(NC(=S)Nc1ccc(OC(F)F)cc1)c1ccc(F)cc1 (stereo not given) | -13.4% (inactive)
39 | O=C(CSC1=Nc2ccccc2C2=NC(CC(=O)NCc3ccco3)C(=O)N12)NCc1ccco1 (stereo not given) | 38.7% (active)
40 | O=C(Cc1ccc(Br)cc1)N1CCN(c2ccccn2)CC1 | 61.7% (active)

Row | SMILES | inhibition
41 | CC(C)c1cc(C(=O)N/N=C/c2ccoc2)c(O)c(C(C)C)c1 | -7.21% (inactive)
42 | Cc1ccc(C(=O)N/N=C\c2cc(Br)c(Br)o2)cn1 | 69.9% (active)
43 | CCCCCC1CCC(c2nnc(SCC(C)=O)o2)CC1 (stereo not given) | -9.06% (inactive)
44 | C/C=C/c1ccc(OCCCCN2CCC(C)CC2)c(OC)c1 | -4.4% (inactive)
45 | COCCn1c(N)c(N(Cc2ccccc2)C(=O)C2CCCCC2)c(=O)[nH]c1=O | -2.43% (inactive)
46 | CCc1c(O)nc(SCC(=O)Nc2ccccc2)n(C(C)CC)c1=O (stereo not given) | 48% (active)
47 | COc1ccc(Br)cc1C(=O)Nc1cccc(C)c1C | 21.9% (inactive)
48 | CC(=O)Nc1cc(-c2ccccc2N(C)C)cn2c(-c3ccc(F)c(Cl)c3)cnc12 | 48.4% (active)
49 | Cc1ccc(CNC(=O)C2CCN(S(=O)(=O)c3ccc4nc5c(c(C(=O)O)c4c3)CC(C)CC5)CC2)cc1 (stereo not given) | -3.02% (inactive)
50 | CCOC(=O)C1=C(CSc2nnnn2C)N(C)C(=O)NC1c1ccccc1 (stereo not given) | -3.23% (inactive)
51 | CCN1C(=O)[C@H]2[C@@H](c3ccc(-c4ccc(OC)cc4)cc3)N[C@@](Cc3ccccc3)(C(=O)OC)[C@H]2C1=O | -0.71% (inactive)
52 | COc1ccc(/C=N/Nc2ncnc3sc4c(c23)CCCC4)cc1O | -12.9% (inactive)
53 | C=CC1=C(C(=O)O)N2C(=O)[C@@H](NC(=O)/C(=N\OCC(=O)O)c3csc(N)n3)[C@H]2SC1 | 41% (active)
54 | COc1ccc(NS(=O)(=O)c2ccc(F)cc2F)cn1 | -1.17% (inactive)
55 | O=C1CSC(c2cccc(F)c2)N1c1ccc(O)cc1 (stereo not given) | 1.39% (inactive)
56 | O=C(COC(=O)/C=C/c1nc2ccccc2s1)Nc1ccccc1Oc1ccccc1 | -5.84% (inactive)
57 | O=c1[nH]c(=O)c2nc3ccccc3nc2[nH]1 | 53.2% (active)
58 | COc1cc(NC(=O)Nc2ccc(C)cc2)cc([N+](=O)[O-])c1 | -3.48% (inactive)
59 | O=S(=O)(c1cccc(Cn2nnc(-c3ccc(F)cc3)n2)c1)N1CCOCC1 | -5.3% (inactive)
60 | O=C(N/N=C/c1ccc(Br)o1)c1cncc(Br)c1 | 6.99% (inactive)
